Source: PubChem BioAssay (NCATS)
Several values for one entry are separate records, joined by “and”; a condition that tells them apart may be missing. Equal values may be shown once. Results filed as inconclusive are left out. Activity calls are given as the source filed them. Unless noted, the call rests on the fitted dose curve; in most records, active means well fitted curve in the direction sought with a large enough effect; inconclusive means small, poorly fitted or top-dose-only effect, or another doubt; inactive means no such curve, though single readings can be large; an effect the other way counts as inactive or inconclusive.

Key:
[1] = Cell Viability - BJ (AID 421; calls by dose curve;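 further: potency means the concentration at half of the fitted maximal effect; cells exposed to compound for 40 hours at 37 °C before readout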); details: BJ fibroblast viability, qHTS
Procedure, shortened: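 Quantitative HTS: ATP depletion in BJ cells after 40 hr compound exposure in complete culture medium, detected with CellTiter-Glo; AC50 from standard Hill fits.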

[2] = Cell Viability - HepG2 (AID 433; calls by dose curve;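 further: potency means the concentration at half of the fitted maximal effect; potency for ATP loss meaning cytotoxicity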); details: qHTS
Procedure, shortened: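 HepG2 cells, 1500 per well, treated 40 hr at 37 °C in complete medium; viability from intracellular ATP by CellTiter-Glo luminescence. Normalized to DMSO and 100 uM tamoxifen; AC50 from Hill fit of qHTS concentration-response.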

[3] = Cell Viability - MRC5 (AID 434; calls by dose curve;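 further: potency means the concentration at half of the fitted maximal effect; potency reflects cytotoxicity seen as loss of intracellular ATP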); details: MRC5 lung fibroblast viability, qHTS
Procedure, shortened: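 ATP luminescence read-out (CellTiter-Glo, 20 min RT) after 40 hr, 37 °C compound exposure of 1500 MRC5 cells/well. Data normalized to DMSO (basal) and 100 uM tamoxifen (100% inhibition); AC50 from standard Hill equation.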

[4] = biological target: Mitogen-activated protein kinase 10 (Mus musculus) (UniProt Q61831); assay: JNK3 AlphaScreen Assay (AID 530; active means well fitted curve in either direction with a large enough effect, not every such curve was filed as active;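 further: kinase came from lysate of stimulated human HepG2 cells; signal reports phosphorylation of biotinylated GST-cJun 1-79 at Ser73 with 10 µM ATP; on the % scale 0 is the no-effect control and ±100 the full control effect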); details: JNK3 lysate, c-Jun phosphorylation; series mostly up to 57.1 µM
Procedure, shortened: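 Activity was read by AlphaScreen after JNK3-containing HepG2 lysate (cytokine pre-activated) phosphorylated biotinylated GST-cJun with 10 uM ATP at room temperature. Phospho-Ser73 cJun antibody with Protein-A acceptor beads provided detection.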

[5] = Cell Viability - Renal Proximal Tubule (AID 545); details: renal proximal tubule cells viability; at 91.7 µM (top of the series), primary cells of rat origin unless noted; further: nearly all actives have a fitted effect of over 40% in size
Procedure, shortened: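 Rat renal proximal tubule primary cells, 1000/well, exposed to compounds for 40 hr at 37 °C in complete medium; cellular ATP read by CellTiter-Glo luminescence. AC50 from concentration-response fitted with standard Hill equation.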

[6] = Cell Viability - Mesenchymal (AID 546); details: mesenchymal cells viability, qHTS; series mostly up to 91.7 µM;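 further: cells exposed to compound for 40 hours before reading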
Procedure, shortened: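 Human renal mesenchymal cells (glomerulus-derived), 1000 cells/well, 5 hr 37 °C pre-incubation; compound 40 hr, 37 °C; CellTiter-Glo, 20 min RT; luminescence; AC50 via Hill equation.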

[7] = Cellular Toxicity (caspase-3) Jurkat (AID 655); details: Jurkat caspase-3 activation, luminescence, DMSO = 0%, tamoxifen = 100%; at 92.2 µM (top of the series);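 further: cells exposed to compound for 16 h at 37 °C before reading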
Procedure, shortened: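 Jurkat cells (5000/well) in complete medium exposed 16 h at 37 C; caspase-3/7 activity read by Caspase-Glo luminescence after 20 min at room temperature. Normalized to DMSO and 100 uM tamoxifen; AC50 from Hill fits.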

[8] = Cellular Toxicity (caspase-3) HUV-EC-C (AID 656); details: HUV-EC-C cells, caspase-3 activation (apoptosis), vehicle = 0, 100 µM tamoxifen = 100%; series mostly up to 92.2 µM
Procedure, shortened: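 HUV-EC-C cells (1000/well) in complete medium, compound-treated 16 h at 37 °C; caspase-3/7 activity read by Caspase-Glo 3/7 luminescence. Normalized to DMSO (basal) and 100 uM tamoxifen (100%); AC50 from Hill-equation concentration-response fits.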

[9] = Cellular Toxicity (caspase-3) SHSY5Y (AID 657); details: SH-SY5Y caspase-3 activation, DMSO zero, 10 µM staurosporine = 100%; series mostly up to 91.7 µM
Procedure, shortened: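 SH-SY5Y human neuroblastoma cells, 1500/well, exposed to compound for 16 hours at 37 °C in complete medium. Caspase-3/7 activity read by Caspase-Glo luminescence after 1 hr at room temperature, normalized to DMSO and 10 uM staurosporine; AC50 from Hill fit.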

[10] = Cellular Toxicity (caspase-3) BJ (AID 658); details: BJ fibroblasts, luminescence, normalized: DMSO 0%, staurosporine 100%; series mostly up to 91.7 µM
Procedure, shortened: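 qHTS, BJ fibroblasts, 1000 cells/well; 5 hr preincubation, 16 hr compound, 37 °C; Caspase-Glo 3/7 reagent, 1 hr RT; luminescence. DMSO = 0%, 10 uM staurosporine = 100%. Hill-equation AC50.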

[11] = Cellular Toxicity (caspase-3) MRC-5 (AID 659); details: MRC-5 cells, luminescence, normalized: DMSO 0%, 10 µM staurosporine 100%; series mostly up to 91.7 µM
Procedure, shortened: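 MRC-5 fibroblasts, 1500/well; 16 h cpd, 37 °C; Caspase-Glo 3/7, 1 h RT; lumi read. Norm: DMSO = 0%, 10 uM staurosporine = 100%. Hill-fit AC50 from qHTS conc-response.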

[12] = Cellular Toxicity (caspase-3) Mesangial (AID 660); details: mesangial cells, normalized: DMSO 0%, 100 µM tamoxifen 100%; series mostly up to 91.7 µM;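 further: cells exposed to compound for 16 h before the caspase read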
Procedure, shortened: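 Caspase 3/7 activation measured by Caspase-Glo 3/7 luminescence (20 min, room temperature) following 16 h exposure of mesangial cells (1000/well); AC50 from Hill-equation fit, normalized to DMSO and 100 uM tamoxifen.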

[13] = Cellular Toxicity (caspase-3) SK-N-SH (AID 661); details: SK-N-SH caspase-3 activation, qHTS, DMSO as zero, staurosporine as full; series mostly up to 91.7 µM
Procedure, shortened: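 Caspase 3/7 activation was read by luminogenic substrate cleavage after 16 hour treatment of SK-N-SH cells. Signal was scaled between DMSO and 10 uM staurosporine, and concentration-response data were fitted with the Hill equation for AC50.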

[14] = Cellular Toxicity (caspase-3) H-4-II-E (AID 663); details: H-4-II-E rat hepatoma, scaled: DMSO 0%, 100 µM tamoxifen 100%; series mostly up to 92.2 µM;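 further: cells exposed to compound for 16 hr before readout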
Procedure, shortened: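 H-4-II-E rat hepatoma, 1500 cells/well, 5 hr settle at 37 °C; compound 16 hr, 37 °C, complete medium; Caspase-Glo 3/7, 20 min RT; luminescence. DMSO = 0%, 100 uM tamoxifen = 100%; Hill-equation AC50.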

[15] = Cellular Toxicity (caspase-3) Renal Proximal Tubule (AID 667); details: renal proximal tubule cells; at 91.7 µM (top of the series), primary cells freshly taken from rat, solvent-only wells 0%, staurosporine 100% unless noted;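 further: cells exposed to compound for 16 hours at 37 °C before detection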
Procedure, shortened: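 Freshly isolated primary rat kidney proximal tubule cells, 1000/well, treated 16 hr at 37 °C, then Caspase-Glo 3/7 luminescence after 1 hr. Normalized to DMSO and 10 uM staurosporine; AC50 from Hill fit.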

[16] = qHTS Assay for Identification of Small Molecule Inducers of Hypoxia Response (AID 2120; active means well fitted curve in the direction sought with a large enough effect in the signal ratio, with a control signal flat, not every such curve was filed as active; the % refers to the signal ratio; further: 0% is about no effect); details: hypoxia response reporter cells, beta-lactamase ratio readout; series mostly up to 104 µM
Procedure, shortened: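 Reporter induction read as the CCF4 blue/green (460nm/530nm) emission ratio after 2.5 h dye loading at room temperature. ME-180 HRE-beta-lactamase cells received titrated compounds for 17 h at 37 degrees Celsius; AC50 values derived.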

[17] = qHTS assay for small molecule agonists of retinoid X receptor alpha signaling (AID 588544); details: HEK293T RXRa-UAS-bla, beta-lactamase reporter, 18 h; 530 nm emission
[18] = qHTS assay for small molecule agonists of the antioxidant response element (ARE) signaling pathway measured by Nrf2-dependant transcriptional activity - cell viability counter screen (AID 720653; active means well fitted curve in the direction sought with a large enough effect in the repeat runs; an effect the other way counts as inactive or inconclusive; further: on the % scale 0 is the no-effect control and ±100 the full control effect); details: ARE-bla HepG2 viability, CellTiter-Glo ATP luminescence, 16 h; stronger effect = lower value
Procedure, shortened: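 ARE-bla HepG2 cells treated with compounds for 16 h at 37C; this counter screen measures viability as intracellular ATP by CellTiter-Glo luminescence after 30 min at room temperature.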

[19] = qHTS assay for cell viability of HEK293 cells (AID 743288); details: ATP luminescence (CellTiter-Glo), 18 h; max response: stronger effect = lower value; further: on the % scale 0 is the no-effect control and ±100 the full control effect; nearly all actives have a fitted effect of over 50% in size
Procedure, shortened: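 Steps: plate 2,000 parental HEK293 cells per well; incubate ≥5 h, 37 C; add compounds in DMSO; incubate 18 h, 37 C; add CellTiter-Glo; wait 30 min at room temperature; read luminescence.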

[20] = qHTS assay for cell viability of the p53RE-bla HCT-116 cell line (AID 743292); details: p53RE-bla HCT-116 viability, ATP luminescence, 16 h; series mostly up to 95 µM; further: on the % scale 0 is the no-effect control and ±100 the full control effect; nearly all actives have a fitted effect of over 55% in size
Procedure, shortened: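 CellSensor p53RE-bla HCT-116 cells (4,000/well) pre-incubated 5 h at 37 C, then exposed to compounds in DMSO for 16 h at 37 C. Viability read as ATP content by CellTiter-Glo luminescence after 30 min at room temperature.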

Cc1ccc2ccccc2c1
-14.7%: max response [17]
inactive: Potency [1] > 92 µM | Potency [2] > 92 µM | Potency [3] > 92 µM | outcome [4] | activity change, negative = cytotoxicity [5] -15.4% | outcome [6] | caspase-3 activation [7] 1.17% | outcome [8] | outcome [9] | outcome [10] | outcome [11] | outcome [12] | outcome [13] | outcome [14] | caspase-3 activation [15] 18.4% | outcome [16] | max response [18] -3.38% | max response [19] 2.28% | Potency [20]

C=C(C)C#N
5.57% and -6.47%: max response [17]
inactive: Potency [1] > 92 µM | Potency [2] > 92 µM | Potency [3] > 92 µM | outcome [4] | activity change, negative = cytotoxicity [5] 0.281% | outcome [6] | caspase-3 activation [7] 1.57% | outcome [8] | outcome [9] | outcome [10] | outcome [11] | outcome [12] | outcome [13] | outcome [14] | caspase-3 activation [15] 7.27% | outcome [16] | max response [18] -12.2% and -0.888% | max response [19] -2.82% and -11% | Potency [20]

c1ccc(OP(Oc2ccccc2)Oc2ccccc2)cc1
inactive: Potency [1] > 92 µM | Potency [2] > 92 µM | Potency [3] > 92 µM | outcome [4] | activity change, negative = cytotoxicity [5] 1.28% | outcome [6] | caspase-3 activation [7] -1.12% | outcome [8] | outcome [9] | outcome [10] | outcome [11] | outcome [12] | outcome [13] | outcome [14] | caspase-3 activation [15] 1.22% | outcome [16] | max response [18] 3.55% and -14.3% | max response [19] -13.6% and -7.52% | Potency [20]
3.52% and -16.1%: max response [17]

C=CC(C)=O
inactive: Potency [1] > 92 µM | Potency [2] > 92 µM | Potency [3] > 92 µM | outcome [4] | activity change, negative = cytotoxicity [5] 14% | outcome [6] | caspase-3 activation [7] -0.622% | outcome [8] | outcome [9] | outcome [10] | outcome [11] | outcome [12] | outcome [13] | outcome [14] | caspase-3 activation [15] -2.96% | outcome [16] | max response [18] 0.624% | max response [19] 0.318% | Potency [20]
-8.63%: max response [17]

CCCCOCCOP(=O)(OCCOCCCC)OCCOCCCC
-10.8% and -2.33%: max response [17]
inactive: Potency [1] > 92 µM | Potency [2] > 92 µM | Potency [3] > 92 µM | outcome [4] | activity change, negative = cytotoxicity [5] 5.24% [at 91.7 µM] | outcome [6] | caspase-3 activation [7] 1.12% | outcome [8] | outcome [9] | outcome [10] | outcome [11] | outcome [12] | outcome [13] | outcome [14] | caspase-3 activation [15] -4.16% [at 91.7 µM] | outcome [16] | max response [18] -2.06% and 1.41% | max response [19] -5.77% and -12.8% | Potency [20]

O=[N+]([O-])c1cccc2ccccc12
inactive: Potency [1] > 92 µM | Potency [2] > 92 µM | Potency [3] > 92 µM | outcome [4] | activity change, negative = cytotoxicity [5] -0.153% | outcome [6] | caspase-3 activation [7] -1.75% | outcome [8] | outcome [9] | outcome [10] | outcome [11] | outcome [12] | outcome [13] | outcome [14] | caspase-3 activation [15] -1.57% | outcome [16] | max response [18] 8.97% and -15.3% | max response [19] -12% and 2.53% | Potency [20]
-3.41% and -2.17%: max response [17]

OCC1CO1 (stereo not given)
inactive: Potency [1] > 92 µM | Potency [2] > 92 µM | Potency [3] > 92 µM | outcome [4] | activity change, negative = cytotoxicity [5] 4.62% | outcome [6] | caspase-3 activation [7] 0.767% | outcome [8] | outcome [9] | outcome [10] | outcome [11] | outcome [12] | outcome [13] | outcome [14] | caspase-3 activation [15] 0.454% | outcome [16] | max response [18] -5.57% and 1.53% | max response [19] -3.99% and -2.83% | Potency [20]
-4.32%: max response [17]

CCOc1ccc(N)cc1
inactive: Potency [1] > 92 µM | Potency [2] > 92 µM | Potency [3] > 92 µM | outcome [4] | activity change, negative = cytotoxicity [5] -1.23% | outcome [6] | caspase-3 activation [7] -0.901% | outcome [8] | outcome [9] | outcome [10] | outcome [11] | outcome [12] | outcome [13] | outcome [14] | caspase-3 activation [15] -17.4% | outcome [16] | max response [18] 1.12% | max response [19] 7.24% | Potency [20]
-1.09%: max response [17]

C=C(C)C(=O)OCC1CO1 (stereo not given)
inactive: Potency [1] > 92 µM | Potency [2] > 92 µM | Potency [3] > 92 µM | outcome [4] | activity change, negative = cytotoxicity [5] -4.58% | outcome [6] | caspase-3 activation [7] 1.42% | outcome [8] | outcome [9] | outcome [10] | outcome [11] | outcome [12] | outcome [13] | outcome [14] | caspase-3 activation [15] -4.2% | outcome [16] | max response [18] 1.28% | max response [19] 3.25% | Potency [20]
-10.2%: max response [17]
